For test [1], the target named is T1, SALL4 ZFC4 R900W (HT-SELEX) (Mus musculus, UniProt Q8BX22 870-940, R900W).
T1 sequence: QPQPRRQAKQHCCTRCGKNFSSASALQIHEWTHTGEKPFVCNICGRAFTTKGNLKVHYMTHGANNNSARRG
In words: HT-SELEX; high values mean tight binding. To be noted: protein: recombinant; vector His6-GST; dsDNA, one strand shown. Put shortly: (§1)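 For each canonical k-mer, binding signal is the read fraction as fold change versus the initial random library. Data came from up to 6 triplicate cycles in which purified recombinant mouse SALL4 zinc finger cluster 4 (residues 870–940, 1 µg) was incubated 10 min at room temperature with library DNA (1.5 µg first cycle, 200 ng later) in 100 µl of 10 mM Tris–HCl pH 7.5, 50 mM NaCl, poly(dI-dC), DTT, followed by Ni2+ bead capture, PCR amplification, MiSeq sequencing and a 6-mer scan.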

For test [2], the target named is T2, SALL4 ZFC4 G921D (HT-SELEX) (Mus musculus, UniProt Q8BX22 870-940, G921D).
T2 sequence: T1 sequence with W31R, G52D
In words: HT-SELEX; high values mean tight binding. To be noted: protein: recombinant; vector His6-GST; dsDNA, one strand shown. Put shortly: as §1

Substitutions are numbered along the chain they refer to.

The source of these data is PMC9838217, “Structure of SALL4 zinc finger domain reveals link between AT-rich DNA binding and Okihiro syndrome”.

On to CCCGCA, for which the binding signal in test [1] turned out to be 0.139 ± 0.0116 fold-change vs cycle 0; in test [2], 0.246 ± 0.066 fold-change vs cycle 0.

In the case of AGGGCC, the binding signal in test [1] came to 0.158 ± 0.0102 fold-change vs cycle 0; in test [2], 0.28 ± 0.0679 fold-change vs cycle 0.

For the sequence CCGGGA, the binding signal in test [1] was determined as 0.237 ± 0.0178 fold-change vs cycle 0; in test [2], 0.341 ± 0.0693 fold-change vs cycle 0.

For CCCCGG, the binding signal in test [1] stood at 0.118 ± 0.0064 fold-change vs cycle 0; in test [2], 0.224 ± 0.0627 fold-change vs cycle 0.

Regarding CGCGCA, the results for the binding signal in test [1] and in test [2] were 0.0534 ± 0.00681 fold-change vs cycle 0 and 0.139 ± 0.0597 fold-change vs cycle 0, respectively.

As for CTGCCA, the figures for the binding signal in test [1] and in test [2] were 0.304 ± 0.0171 fold-change vs cycle 0 and 0.451 ± 0.0863 fold-change vs cycle 0, respectively.

As to GCCTCC, the figures for the binding signal in test [1] and in test [2] were 0.209 ± 0.0253 fold-change vs cycle 0 and 0.334 ± 0.0802 fold-change vs cycle 0, respectively.

For GAACTA, the binding signal in test [1] is 1.48 ± 0.0646 fold-change vs cycle 0; in test [2], 1.37 ± 0.112 fold-change vs cycle 0.

Turning to CGACGA, the binding signal was found to be 0.288 ± 0.00345 fold-change vs cycle 0 in test [1] and 0.415 ± 0.0734 fold-change vs cycle 0 in test [2].

Regarding GGCGCC, the binding signal in test [1] came to 0.0274 ± 0.00854 fold-change vs cycle 0; in test [2] it was 0.102 ± 0.0477 fold-change vs cycle 0.

GGCCCC: the binding signal worked out at 0.0767 ± 0.0129 fold-change vs cycle 0 in test [1] and 0.183 ± 0.0665 fold-change vs cycle 0 in test [2].

As to ACGTCG, the binding signal in test [1] was found to be 0.298 ± 0.0109 fold-change vs cycle 0; in test [2], 0.438 ± 0.0515 fold-change vs cycle 0.

Regarding TGCGCA, the binding signal in test [1] turned out to be 0.136 ± 0.00666 fold-change vs cycle 0; in test [2], 0.263 ± 0.0848 fold-change vs cycle 0.

Turning to GGGCAA, the binding signal in test [1] is 0.299 ± 0.00241 fold-change vs cycle 0; in test [2], 0.434 ± 0.0775 fold-change vs cycle 0.

Turning to GACAGC, the binding signal was 0.361 ± 0.0178 fold-change vs cycle 0 in test [1] and 0.491 ± 0.0963 fold-change vs cycle 0 in test [2].

Turning to GCACCC, the binding signal in test [1] stood at 0.1961 ± 0.000728 fold-change vs cycle 0; in test [2] it was 0.322 ± 0.0644 fold-change vs cycle 0.

In the case of CCCCGC, the binding signal in test [1] turned out to be 0.0783 ± 0.012 fold-change vs cycle 0; in test [2], 0.179 ± 0.0709 fold-change vs cycle 0.

For the sequence CGCCCC, the binding signal in test [1] was 0.0728 ± 0.00775 fold-change vs cycle 0; in test [2], 0.173 ± 0.0648 fold-change vs cycle 0.

Regarding CAGCCC, the results for the binding signal in test [1] and in test [2] were 0.16 ± 0.0179 fold-change vs cycle 0 and 0.287 ± 0.0742 fold-change vs cycle 0, respectively.

ACGGGC: the binding signal in test [1] was determined as 0.131 ± 0.00526 fold-change vs cycle 0; in test [2] it was 0.241 ± 0.0805 fold-change vs cycle 0.

As to ACCGCT, the binding signal was 0.31 ± 0.02 fold-change vs cycle 0 in test [1] and 0.44 ± 0.0953 fold-change vs cycle 0 in test [2].

In the case of GGTGCA, the binding signal was 0.359 ± 0.0169 fold-change vs cycle 0 in test [1] and 0.479 ± 0.0732 fold-change vs cycle 0 in test [2].

Take CGGGAG: the binding signal was 0.27 ± 0.0161 fold-change vs cycle 0 in test [1] and 0.381 ± 0.0867 fold-change vs cycle 0 in test [2].

For GGGCAC, the results for the binding signal in test [1] and in test [2] were 0.144 ± 0.00697 fold-change vs cycle 0 and 0.281 ± 0.0804 fold-change vs cycle 0, respectively.

As for CCGCAG, the values for the binding signal in test [1] and in test [2] were 0.123 ± 0.0191 fold-change vs cycle 0 and 0.234 ± 0.0772 fold-change vs cycle 0, respectively.

GATCGC: the values for the binding signal in test [1] and in test [2] were 0.301 ± 0.0313 fold-change vs cycle 0 and 0.461 ± 0.0896 fold-change vs cycle 0, respectively.

As for ATCGCC, the binding signal amounted to 0.24 ± 0.00657 fold-change vs cycle 0 in test [1] and 0.401 ± 0.088 fold-change vs cycle 0 in test [2].

In the case of CGGCTC, the binding signal in test [1] was 0.124 ± 0.00754 fold-change vs cycle 0; in test [2], 0.242 ± 0.0735 fold-change vs cycle 0.

For the sequence CGGCGA, the binding signal in test [1] was 0.077 ± 0.0153 fold-change vs cycle 0; in test [2], 0.177 ± 0.0705 fold-change vs cycle 0.

CCCGGC: the binding signal was found to be 0.0588 ± 0.00399 fold-change vs cycle 0 in test [1] and 0.151 ± 0.0654 fold-change vs cycle 0 in test [2].

ACGCAG: the binding signal in test [1] is 0.305 ± 0.0196 fold-change vs cycle 0; in test [2], 0.422 ± 0.0649 fold-change vs cycle 0.

On to AGGCCG, for which the binding signal in test [1] was 0.104 ± 0.0123 fold-change vs cycle 0; in test [2], 0.216 ± 0.0702 fold-change vs cycle 0.

In the case of GGCCGA, the binding signal amounted to 0.0868 ± 0.00648 fold-change vs cycle 0 in test [1] and 0.196 ± 0.0603 fold-change vs cycle 0 in test [2].

Take GCAGCC: the binding signal is 0.112 ± 0.0161 fold-change vs cycle 0 in test [1] and 0.221 ± 0.0775 fold-change vs cycle 0 in test [2].

As to AGCGTG, the binding signal came to 0.35 ± 0.0043 fold-change vs cycle 0 in test [1] and 0.476 ± 0.0501 fold-change vs cycle 0 in test [2].

CTGGCC: the results for the binding signal in test [1] and in test [2] were 0.139 ± 0.00982 fold-change vs cycle 0 and 0.255 ± 0.0712 fold-change vs cycle 0, respectively.

Consider GACGCC, for which the binding signal in test [1] is 0.116 ± 0.00704 fold-change vs cycle 0; in test [2], 0.225 ± 0.0674 fold-change vs cycle 0.

On to CGGCAC, for which the binding signal was found to be 0.0866 ± 0.0073 fold-change vs cycle 0 in test [1] and 0.207 ± 0.0784 fold-change vs cycle 0 in test [2].

For CCACGG, the binding signal turned out to be 0.219 ± 0.0185 fold-change vs cycle 0 in test [1] and 0.334 ± 0.0695 fold-change vs cycle 0 in test [2].

As for CCGGTC, the binding signal worked out at 0.202 ± 0.0231 fold-change vs cycle 0 in test [1] and 0.315 ± 0.0731 fold-change vs cycle 0 in test [2].

As for CGGCAA, the binding signal amounted to 0.19 ± 0.00924 fold-change vs cycle 0 in test [1] and 0.324 ± 0.0774 fold-change vs cycle 0 in test [2].

Consider CGAAGC, for which the binding signal in test [1] was determined as 0.325 ± 0.00517 fold-change vs cycle 0; in test [2], 0.474 ± 0.0622 fold-change vs cycle 0.

On to GGCCTA, for which the binding signal was 0.299 ± 0.00892 fold-change vs cycle 0 in test [1] and 0.443 ± 0.0788 fold-change vs cycle 0 in test [2].

Turning to ATGCGC, the values for the binding signal in test [1] and in test [2] were 0.153 ± 0.00714 fold-change vs cycle 0 and 0.28 ± 0.0818 fold-change vs cycle 0, respectively.

Consider ACTGCC, for which the binding signal in test [1] is 0.333 ± 0.0151 fold-change vs cycle 0; in test [2], 0.469 ± 0.0726 fold-change vs cycle 0.

Regarding CCGAGC, the binding signal in test [1] was 0.158 ± 0.00799 fold-change vs cycle 0; in test [2], 0.273 ± 0.0808 fold-change vs cycle 0.

Turning to CCGTCC, the binding signal is 0.206 ± 0.0173 fold-change vs cycle 0 in test [1] and 0.337 ± 0.0624 fold-change vs cycle 0 in test [2].

Consider GACGCA, for which the binding signal in test [1] was 0.263 ± 0.0079 fold-change vs cycle 0; in test [2] it was 0.386 ± 0.0647 fold-change vs cycle 0.

Regarding GCCCCC, the figures for the binding signal in test [1] and in test [2] were 0.107 ± 0.0111 fold-change vs cycle 0 and 0.213 ± 0.0572 fold-change vs cycle 0, respectively.

Take GTCGCA: the binding signal amounted to 0.215 ± 0.0161 fold-change vs cycle 0 in test [1] and 0.341 ± 0.0831 fold-change vs cycle 0 in test [2].

In the case of CGCACG, the binding signal in test [1] was determined as 0.0997 ± 0.0037 fold-change vs cycle 0; in test [2], 0.21 ± 0.071 fold-change vs cycle 0.

For the sequence GGCGCA, the binding signal in test [1] is 0.0622 ± 0.0107 fold-change vs cycle 0; in test [2], 0.16 ± 0.0742 fold-change vs cycle 0.

For GCAGGC, the figures for the binding signal in test [1] and in test [2] were 0.124 ± 0.00995 fold-change vs cycle 0 and 0.24 ± 0.0592 fold-change vs cycle 0, respectively.

Regarding ACAGCC, the binding signal was 0.328 ± 0.00712 fold-change vs cycle 0 in test [1] and 0.462 ± 0.0935 fold-change vs cycle 0 in test [2].

As for AGCCCG, the binding signal in test [1] came to 0.14 ± 0.0115 fold-change vs cycle 0; in test [2], 0.253 ± 0.0774 fold-change vs cycle 0.

For the sequence CCGACC, the binding signal in test [1] was determined as 0.172 ± 0.00253 fold-change vs cycle 0; in test [2], 0.309 ± 0.075 fold-change vs cycle 0.

In the case of GTCGGA, the binding signal in test [1] stood at 0.35 ± 0.00494 fold-change vs cycle 0; in test [2], 0.501 ± 0.0597 fold-change vs cycle 0.

For CACGCC, the binding signal in test [1] stood at 0.137 ± 0.0218 fold-change vs cycle 0; in test [2], 0.251 ± 0.0597 fold-change vs cycle 0.

As to CAGGCA, the values for the binding signal in test [1] and in test [2] were 0.348 ± 0.0149 fold-change vs cycle 0 and 0.477 ± 0.0613 fold-change vs cycle 0, respectively.

Consider CGCTAC, for which the binding signal was determined as 0.3 ± 0.026 fold-change vs cycle 0 in test [1] and 0.426 ± 0.0556 fold-change vs cycle 0 in test [2].
